# Screening data deposited in PubChem BioAssay by National Center for Advancing Translational Sciences (NCATS).
# Sampled rows, rich in hits. Any-hit rate of the full collection: about 18%.
# TGFb SMAD3 inh: qHTS for Inhibitors of TGF-b. HepG2 CAGA-GFP TGF-b/SMAD3 reporter, GFP fluorescence, 18 h; TGF-beta stimulated, 500 pg/mL final. Potency, µM (titrated, usually from 46.1 µM), for inactives: top-dose activity, negative = inhibition, most hits filed as inhibitors. 410,000 compounds, 1.2% hits; note: potency is the fitted concentration of half-maximal effect; % is set by controls: 0 for no effect and ±100 for the full control effect; nearly all actives have a fitted effect of over 65% in size
#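 Per well, imaged GFP fluorescence of HEPG2 CAGA-GFP cells gives the signal; cells get compound, then TGF-beta (500 pg/mL final), 18 h at 37 degrees C; %Activity versus -TGF-beta and +DMSO controls.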
# DT40 TDP1 CPT: qHTS for Inhibitors of human tyrosyl-DNA phosphodiesterase 1 (TDP1): qHTS in cells in presence of CPT; Potency, µM (top dose mostly 46.2 µM), for the others: at the highest dose activity change, negative = growth inhibition, hits mostly inhibitors; chicken DT40 Tdp1-/-;hTDP1 cells + 20 nM CPT, ATP luminescence, 48 h; AID 686979, 2013; 420,000 compounds, 12% hits; note: potency is the fitted concentration of half-maximal effect; % is set by controls: 0 for no effect and ±100 for the full control effect; nearly all actives have a fitted effect of over 55% in size
#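 Chicken DT40 Tdp1-/- cells complemented with human TDP1, 400 cells/well, exposed to compounds plus 20 nM camptothecin for at least 48 h at 37 C; viability read as ATP content by CellTiter-Glo luminescence.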
# IL-1B inflam inh: qHTS for Inhibitors of Inflammasome Signaling: IL-1-beta AlphaLISA Primary Screen; THP-1 LPS/ATP IL-1B secretion, AlphaLISA, 16 h; active compounds read low; AID 743279, 2014; 360,000 compounds, 4.7% hits; activity change, % at 57.5 µM; in the data active = activity change below about -50%; inconclusive = mostly about -30% to -49%; note: % is set by controls: 0 for no effect and ±100 for the full control effect
#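 THP-1 cells pretreated 1 hr with compounds (up to 57.5 uM final), then stimulated with LPS (250 ng/mL final) plus ATP (1.25 mM final); secreted IL-1B measured by AlphaLISA after 16 hr, decreased signal indicating inhibition.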
# TDP1 inh: qHTS Assay for Inhibitors of Tyrosyl-DNA Phosphodiesterase (TDP1); 350,000 compounds, 0.28% hits; Potency, µM (highest dose often 130 µM), without a hit: at the highest dose activity change, negative = inhibition, hits mostly inhibitors; AID 485290, 2010; recombinant TDP1, AlphaScreen DNA substrate cleavage; Tyrosyl-DNA phosphodiesterase 1 (Homo sapiens), Q9NUW8; note: potency is the fitted concentration of half-maximal effect; % is set by controls: 0 for no effect and ±100 for the full control effect; nearly all actives have a fitted effect of over 40% in size
# Target sequence (Q9NUW8 whole entry, looked up): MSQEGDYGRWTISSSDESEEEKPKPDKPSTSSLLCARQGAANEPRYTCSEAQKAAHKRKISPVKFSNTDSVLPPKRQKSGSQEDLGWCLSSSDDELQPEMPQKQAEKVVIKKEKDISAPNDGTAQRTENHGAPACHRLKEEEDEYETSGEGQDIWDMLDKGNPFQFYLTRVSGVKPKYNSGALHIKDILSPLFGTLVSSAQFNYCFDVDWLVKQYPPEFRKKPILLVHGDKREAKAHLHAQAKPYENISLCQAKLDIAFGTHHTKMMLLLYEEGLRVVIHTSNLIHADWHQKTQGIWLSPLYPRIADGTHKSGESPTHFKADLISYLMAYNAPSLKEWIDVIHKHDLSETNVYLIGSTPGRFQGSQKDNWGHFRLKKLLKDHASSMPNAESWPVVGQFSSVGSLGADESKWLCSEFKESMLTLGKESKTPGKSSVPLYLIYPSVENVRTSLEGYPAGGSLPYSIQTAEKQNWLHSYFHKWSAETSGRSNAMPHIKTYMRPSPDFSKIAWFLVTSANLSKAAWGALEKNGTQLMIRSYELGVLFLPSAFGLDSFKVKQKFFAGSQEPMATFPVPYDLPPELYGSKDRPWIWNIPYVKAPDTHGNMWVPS
#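 E. coli-derived human Tdp1, 1 nM final. Cpd preinc 15 min RT; substrate 15 nM final, 5 min RT; AS bead mix 10 ug/ml final, 10 min RT. Signal loss = tyrosine-FITC cleavage. No-enzyme wells = max signal.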
# DT40 TDP1 no CPT: qHTS for Inhibitors of human tyrosyl-DNA phosphodiesterase 1 (TDP1): qHTS in cells in absence of CPT; DT40 Tdp1-/- hTDP1 cells, no CPT, ATP luminescence, 48 h; 420,000 compounds, 15% hits; AID 686978, 2013; Potency, µM (highest dose often 46.2 µM), without a hit: at the top dose activity change, negative = growth inhibition, most hits filed as inhibitors; note: potency is the fitted concentration of half-maximal effect; % is set by controls: 0 for no effect and ±100 for the full control effect; nearly all actives have a fitted effect of over 55% in size
#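 Growth kinetics read by CellTiter-Glo luminescence after ≥48 hr at 37 °C. Cells: DT40 Tdp1-/- stably carrying human TDP1, 400 per well, compound exposure in the absence of CPT (DMSO vehicle).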
# HepG2 tox: qHTS for Inhibitors of TGF-b: Cytotox Counterscreen. Potency, µM (titrated, usually from 46.1 µM), inactives show top-dose activity change, negative = cytotoxicity, hits mostly cytotoxic. HepG2 CAGA-GFP viability, ATP luminescence, 18 h. 410,000 compounds, 0.76% hits. AID 588856, 2011; note: potency is the fitted concentration of half-maximal effect
#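 HepG2 CAGA-GFP cells (1000/well, DMEM with 1% FBS) received compound, then TGF-beta at 500 pg/mL final, and were incubated 18 hours at 37 degrees C. Viability was read by CellTiter-Glo luminescence. Media-only wells were set as complete cell-killing and DMSO as no toxicity.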
# The depositor's hits bear a star; ? = inconclusive; nt = no result given; [ ] = dose if it differs, or a comment. Unless noted, calls come from the whole dose curve; as a rule, active = well fitted curve in the direction sought with a large enough effect; inconclusive = small, poorly fitted or top-dose-only effect, or another doubt; inactive = no such curve, though single readings can be large; an effect the other way counts as inactive or inconclusive.
SMILES,TGFb SMAD3 inh,DT40 TDP1 CPT,IL-1B inflam inh,TDP1 inh,DT40 TDP1 no CPT,HepG2 tox
CC(=O)c1cccc(N=Cc2c(O)c3ccccc3oc2=O)c1,-17%,0%,30,3%,3%,-26%
O=C(CCCn1c(=S)[nH]c2ccccc2c1=O)NCCSCc1ccccc1,-25%,23µM*,-17,3%,?,-16%
CCOC(=O)C1=NOC(COc2ccccc2C=O)C1 (centres undefined),-1%,?,-9,4%,-23%,11%
CCCSc1ccc([C@@H]2[C@@H]3C(=O)N(C)C(=O)[C@@H]3[C@]3(C(=O)OC)CCCCN23)cc1OC,18%,?,-3,2%,23µM*,13%
COCCN(CCOC)S(=O)(=O)c1ccc(C(=O)Nc2sc3c(c2C(N)=O)CCCCC3)cc1,0%,-28%,-5,0%,?,18%
COc1ccccc1-c1nc(SCc2ccccn2)n[nH]1,0%,-2%,32,3%,-11%,13µM*
COc1ccccc1NC(=O)c1cc(=O)c2ccc(C)c(C)c2o1,2%,-6%,nt,-1%,-18%,6%
Oc1ccc(CN2CCCCC2)nc1-c1ccccc1,-5%,0%,1,6%,-16%,-1%
Cc1ccc(/C=C(\NC(=O)c2ccc(C)cc2)c2nc(=S)[nH][nH]2)cc1,?,15µM*,-11,10%,?,-67%
CCN(C(=O)Cn1c(=O)n(CC2CCC(C(=O)NC)CC2)c(=O)c2sccc21)c1ccccc1 (centres undefined),-1%,-27%,nt,8%,-28%,0%
CC1CCCN(C(C(=O)Nc2ccc3c(c2)OCO3)c2ccccc2)C1 (centres undefined),?,15µM*,24,-1%,16µM*,-16%
O=C(O)c1cc(O)c2c(c1)[C@@H]([C@H]1c3cc(C(=O)O)cc(O)c3C(=O)c3c(O[C@@H]4O[C@H](CO)[C@@H](O)[C@H](O)[C@H]4O)cccc31)c1cccc(OC3O[C@H](CO)[C@@H](O)[C@H](O)[C@H]3O)c1C2=O (some centres undefined),11µM*,?,-3,nt,?,-39%
COc1ccc(NS(=O)(=O)c2ccc(N3CCCC3=O)cc2)cn1,-19%,4.6µM*,34,4%,6.5µM*,1%
O=C(Nc1cccc2ccccc12)c1ccccc1NS(=O)(=O)c1cccc2cccnc12,-14%,-1%,13,3%,-23%,4%
COCCn1c(=O)c(CCc2ccccc2)nc2cnc(Nc3cccc(OC)c3)nc21,nt,2%,nt,nt,-14%,nt
CCOc1cc(CNC(=O)C2CCN(c3nc4ccccc4[nH]3)CC2)cc(OCC)c1OCC,0%,21µM*,nt,8%,16µM*,-29%
Cc1ccccc1C(=O)Nc1ccnn1C1CCN(Cc2cnn(C)c2)CC1,1%,-5%,0,5%,-8%,3%
Cc1cccc(OCCNC(=O)c2cccc(Oc3ccc(C(F)(F)F)cc3[N+](=O)[O-])c2)c1,-17%,23µM*,15,5%,29µM*,3%
COc1ccc(CCNS(=O)(=O)c2ccc(N3CCCC3=O)cc2)cc1,0%,21µM*,-3,nt,21µM*,-13%
O=C(CCSc1nnc(-c2ccncc2)o1)Nc1ccc(F)cc1,-2%,-18%,10,3%,-27%,-3%
COc1ccc(CNC(=O)Cc2csc3nc(-c4ccc(F)cc4)cn23)cc1,-5%,21µM*,nt,4%,?,-5%
COc1ccc2nc(N3C(=O)/C(=C/c4ccccc4)NC3=S)sc2c1,16%,?,22,3%,?,-17%
CCCCNC(=O)c1cnn2c(C)c(Cc3c(F)cccc3Cl)c(C)nc12,-1%,7.3µM*,nt,0%,3.7µM*,-1%
Cc1c(Cl)cccc1-n1ncc(C(=O)NCCN2CCN(C)CC2)c1C1CCN(C(=O)OC(C)(C)C)CC1,2%,?,nt,-2%,26µM*,0%
Cc1ccc(C)c(N2CCN(C(=O)CCc3nc(-c4ccccc4C(F)(F)F)no3)CC2)c1,?,?,?,-4%[56.1 µM],?,-20%
